Laboratory results reported in ChEMBL document CHEMBL4808148, “HDAC6 screening dataset using tau-based substrate in an enzymatic assay yields selective inhibitors and activators” (2021).
The whole screen tested about 5,600 compounds, of which about 150 (2.7%) showed an effect of 50% or more. This is one part of a sample in which strong results are shown more often than they occur.

What was measured:
[1] = target: T1, Protein deacetylase HDAC6 (Homo sapiens) (UniProt Q9UBN7); details: at 10 µM
T1 sequence (whole entry): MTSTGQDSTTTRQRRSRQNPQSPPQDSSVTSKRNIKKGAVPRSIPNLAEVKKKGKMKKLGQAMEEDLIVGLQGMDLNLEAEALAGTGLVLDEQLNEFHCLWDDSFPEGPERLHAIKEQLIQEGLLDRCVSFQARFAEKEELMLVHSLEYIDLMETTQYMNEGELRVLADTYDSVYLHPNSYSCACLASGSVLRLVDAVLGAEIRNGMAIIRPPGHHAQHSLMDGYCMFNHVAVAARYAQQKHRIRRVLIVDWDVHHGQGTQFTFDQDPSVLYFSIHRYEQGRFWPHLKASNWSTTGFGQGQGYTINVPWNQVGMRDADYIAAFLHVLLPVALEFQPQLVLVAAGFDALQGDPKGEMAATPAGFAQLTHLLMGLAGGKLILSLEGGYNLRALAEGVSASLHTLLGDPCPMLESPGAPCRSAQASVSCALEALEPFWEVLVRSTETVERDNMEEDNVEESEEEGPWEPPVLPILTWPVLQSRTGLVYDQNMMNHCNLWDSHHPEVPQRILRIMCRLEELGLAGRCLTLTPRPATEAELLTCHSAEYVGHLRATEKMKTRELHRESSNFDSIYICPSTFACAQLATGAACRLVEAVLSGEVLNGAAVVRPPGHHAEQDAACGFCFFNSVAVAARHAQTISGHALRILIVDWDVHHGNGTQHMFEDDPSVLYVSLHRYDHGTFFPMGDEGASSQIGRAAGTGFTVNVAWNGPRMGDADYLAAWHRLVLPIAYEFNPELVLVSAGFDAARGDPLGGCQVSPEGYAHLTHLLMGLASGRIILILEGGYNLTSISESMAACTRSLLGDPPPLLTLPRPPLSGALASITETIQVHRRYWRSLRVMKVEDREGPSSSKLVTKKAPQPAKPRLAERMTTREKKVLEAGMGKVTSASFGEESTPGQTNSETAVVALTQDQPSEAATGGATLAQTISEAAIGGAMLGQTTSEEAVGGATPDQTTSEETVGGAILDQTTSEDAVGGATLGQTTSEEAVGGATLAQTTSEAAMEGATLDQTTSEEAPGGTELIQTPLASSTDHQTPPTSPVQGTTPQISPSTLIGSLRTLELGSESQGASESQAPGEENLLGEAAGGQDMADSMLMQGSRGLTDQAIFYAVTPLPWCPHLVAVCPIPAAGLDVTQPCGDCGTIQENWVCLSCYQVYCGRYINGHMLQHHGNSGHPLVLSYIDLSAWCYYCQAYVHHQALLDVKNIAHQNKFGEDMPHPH

[2] = target: Protein deacetylase HDAC6 (Homo sapiens) (UniProt Q9UBN7); details: at 10 µM; remark: listed apart in the source

Row | Compound | inhibition [1] | inhibition [2]
1 | CC(C)n1nccc1-c1ncccc1COc1cccc(O)c1C=O | 0.21% | –
2 | O=C(COc1ccc(Cl)cc1)N1CCN(Cc2ccc3c(c2)OCO3)CC1 | -0.58% | –
3 | O=C(O)c1cccc(-c2noc(-c3ccccc3F)n2)c1 | 99.8% | –
4 | Cc1cccc(N2CC(CO)OC2=O)c1 (stereo not drawn) | -6.61% | –
5 | N#Cc1cccc(-c2c[nH]c3ncnc(N4CCOCC4)c23)c1 | -3.83% | –
6 | COc1ccc(C2CC(c3ccccc3)=NN2c2ccc(S(N)(=O)=O)cc2)cc1 (stereo not drawn) | -2.13% | –
7 | Nc1n[nH]c2nnc(-c3c(-c4ccccc4)nn4ccccc34)cc12 | 1.45% | –
8 | Oc1cc(O)cc(O)c1 | 2.03% | –
9 | COCCOCCOc1ccc(C2=N[C@@](C)(C(=O)O)CS2)c(O)c1 | -6.58% | –
10 | CC(C)[C@@H](N)C(=O)O | 1.7% | –
11 | N#C/C(=C\c1ccc(O)c(O)c1)C(=O)NCCCCc1ccccc1 | 1.74% | –
12 | C/N=c1/nc(-c2ccccc2)n(-c2ccccc2)s1 | 69.9% | –
13 | N=C(N)Nc1ccc(Cl)cc1 | 0.23% | –
14 | Cc1nc(N)sc1-c1ccnc(Nc2ccc(N3CCOCC3)cc2)n1 | 71.7% | –
15 | CC[C@@H]1C[C@H](N(Cc2cc(C(F)(F)F)cc(C(F)(F)F)c2)C(C)=O)c2cc(C(F)(F)F)ccc2N1C(=O)OC(C)C | 88.1% | –
16 | ACRIFLAVINE HYDROCHLORIDE, CHEMBL5219995 | – | 7.54%
17 | CC(C)C[C@@H](NC(=O)OCC1c2ccccc2-c2ccccc21)C(=O)O | 3.37% | –
18 | O=c1c2ccccc2oc2ccccc12 | 37.9% | –
19 | FLUPENTIXOL, CHEMBL6066864 | – | 14.4%
20 | COC(=O)Nc1nc2cc(C(=O)c3ccccc3)ccc2[nH]1 | 6.52% | –
21 | CARBOPLATIN, CHEMBL1351 | – | -2.28%
22 | CN[C@H](CC(C)C)C(=O)N[C@H]1C(=O)N[C@@H](CC(N)=O)C(=O)N[C@H]2C(=O)N[C@H]3C(=O)N[C@H](C(=O)N[C@H](C(=O)O)c4cc(O)cc(O)c4-c4cc3ccc4O)[C@H](O[C@H]3C[C@](C)(N)[C@@H](O)[C@H](C)O3)c3ccc(c(Cl)c3)Oc3cc2cc(c3O[C@@H]2O[C@H](CO)[C@@H](O)[C@H](O)[C@H]2O[C@H]2C[C@](C)(NCc3ccc(-c4ccc(Cl)cc4)cc3)[C@@H](O)[C@H](C)O2)Oc2ccc(cc2Cl)[C@H]1O | 0.32% | –
23 | C=CC(C)(O)CCC=C(C)C (stereo not drawn) | 1.97% | –
24 | Cc1ccc(C(=O)C(C)CN2CCCCC2)cc1 (stereo not drawn) | 4.79% | –

Row | Compound | inhibition [1] | inhibition [2]
25 | O=C1c2c(O)ccc(O)c2C(=O)c2c(NCCNCCO)ccc(NCCNCCO)c21 | 16% | –
26 | C[C@H](NC(=O)Cc1cc(F)cc(F)c1)C(=O)N[C@H](C(=O)OC(C)(C)C)c1ccccc1 | -6.8% | –
27 | O=C(O)c1ccccc1 | 3.92% | –
28 | N#C/C(=C\c1ccc(O)c(O)c1)C(=O)NCCCc1ccccc1 | 17.5% | –
29 | O=c1cc(N2CCN(c3cccc(C(F)(F)F)c3)CC2)[nH]c(=O)n1C1CCCCC1 | -1.42% | –
30 | COc1cccc(NC(=O)/C=C/c2ccc(Cl)cc2)c1 | 91.8% | –
31 | Cn1c(-c2ccccc2)nnc1S(C)(=O)=O | -7.28% | –
32 | Cc1cccc(-c2n[nH]cc2-c2ccc3ncccc3n2)n1 | -0.98% | –
33 | O=C(O)Cc1ccc(CCNS(=O)(=O)c2ccc(Cl)cc2)cc1 | 9.85% | –
34 | O=c1ccc2c(OCCCCOc3ccccc3)c3ccoc3cc2o1 | -4.23% | –
35 | COc1cc(C(=S)N2CCOCC2)cc(OC)c1OC | 97.4% | –
36 | NS(=O)(=O)C#Cc1ccccc1 | -5.38% | –
37 | O=C(NCC1CN(c2ccc(N3CCOCC3=O)cc2)C(=O)O1)c1ccc(Cl)s1 (stereo not drawn) | 2.41% | –
38 | COc1ccc(Cc2cnc(N)nc2N)cc1OC | -3.93% | –
39 | O=c1c(-c2ccc(O)cc2)coc2cc(O)cc(O)c12 | 57.9% | –
40 | O=c1c(O)c(-c2ccc(O)c(O)c2)oc2cc(O)ccc12 | 8.31% | –
41 | CC(=O)c1ccc2c(c1)[C@@H]1C=CC[C@@H]1[C@H](c1cc3c(cc1Br)OCO3)N2 | -3.37% | –
42 | Nc1cc2c3ccccc3ccc2c2ccccc12 | 23.6% | –
43 | Cc1ccc(C(=O)Cn2c3c(sc2=N)CCCC3)cc1 | 85.8% | –
44 | CN(C)C(=O)COC(=O)Cc1ccc(OC(=O)c2ccc(NC(=N)N)cc2)cc1 | 96.5% | –
45 | CN(C)CC(O)Cn1c2ccc(Br)cc2c2cc(Br)ccc21 (stereo not drawn) | -0.45% | –
46 | C1Cc2[nH]nc(-c3nn[nH]n3)c2C1 | -4.01% | –
47 | O=C(/C=C/c1ccc(O)cc1)c1ccc(O)cc1O | 99.7% | –
48 | Clc1cccc(/C=N/C=N/c2cccc(Cl)c2)c1 | 1.42% | –
